This is an account of results in PubChem BioAssay AID924 (National Center for Advancing Translational Sciences (NCATS), 2007).

Screen size: about 130,000 compounds; about 1,200 (0.92%) were called active. Another 3% or so got no clear call; they are omitted. This is one part of a sample in which actives are shown more often than they occur. Values without a mark were called inactive. Calls follow the shape of the dose curve; as a rule, active = well fitted cell-killing curve with a large enough effect; inconclusive = small, poorly fitted or top-dose-only effect; inactive = no such curve, though single readings can be large or run the other way.
Potency is read from the fitted curve at half-maximal effect.

The assay is described as follows: qHTS Screen for Compounds that Selectively Target Cancer Cells with p53 Mutations: Cytotoxicity of p53ts Cells at the Permissive Temperature. Also: nearly all actives have a fitted effect of over 55% in size.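 As to activity change, negative = cytotoxicity: 0% = DMSO and -100% = full killing by reference compound.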 To be noted: H1299-p53A138V at 32C, ATP luminescence viability, 24 h; series mostly up to 46.1 µM; activity change, negative = cytotoxicity: at the top concentration. The text has this: NIH Chemical Genomics Center [NCGC] NIH Molecular Libraries Screening Centers Network [MLSCN] MLSCN Grant: 1 X01 MH079844-01 Assay Submitter (PI): Dr. SUN, YI, University of Michigan NCGC Assay Overview: Synthetic Lethal Screen for Compounds to Kill Cancer Cells with p53 Mutation. Tumor suppressor gene p53 serves as a major cellular barrier against tumorigenesis. […] The goal of this screening is to identify small molecule probes that selectively kill cancer cells with mutations in p53. This screening was carried out using two lines of H1299 lung cancer cells. The H1299-p53 A138V line express a temperature sensitive p53 mutant (p53ts) in which the mutant p53 protein (A138V) is in the mutant confirmation when grown at 39C (the nonpermissive temperature) and in the wild type conformation when grown at 32C (the permissive temperature). A H1299-neo line (p53 null) grown at both 39C and 32C were used as counter-screens to filter out false positive associated with temperature shifting. The small molecular compounds that selectively target mutant p53-containing cancer cells were selected as candidate probes for further study. A cytotoxicity assay based on the measurement of ATP contents in cells was used in this screen. Concentration-responses of all the compounds in the library collection were determined in qHTS using the cell lines and temperature conditions as above.
NCGC Assay Protocol Summary: Both the H1299-p53A138V and H1299-neo cell lines were provided by Dr.Yi Sun, a PI at the University Michigan. The cells were maintained and cultured at 37C. The resuspended frozen cells were used to plate the cells in the 1536-well assay plates at a density of 600 cells per well in 5 ul medium. The assay plates with the cells were incubated at 37C for 16 to 30 hours before the experiments. The library compounds in DMSO solution were added to the cells in assay plates and incubated 24 hours at 39C (for mutant p53 conformation) or 32C (for normal p53 conformation as control). An ATP_lite assay kit (PerkinElmer) was used to determine the cell viability. Tomaxifen (100uM) was used as the positive control for cell killing. Data were normalized to the controls for basal activity (DMSO only) and 100% killing (100uM tamoxifen). AC50 values were determined from concentration-response data modeled with the standard Hill equation. P53 assay protocol: 1. Reagent; 5 uL H1299-p53A138V or H1299-neo cell cells/well 2. Time; overnight; 37C incubation 3. Compounds; 23 nL; 5.9 nM to 46 uM 4. Controls; 23 nL; Tamoxifen 100 uM 5. Time; 24 hr; 37C incubation 6. Reagent; 3 uL; ATP_Lite reagent 7. Time; 20 min; Room Temperature 8. Detection; Luminescence; Viewlux plate reader Keywords: p53, synthetic lethal, cancer, cell viability, cytotoxicity, H1299 cell line, luminescence, MLSMR, MLSCN, NIH Roadmap, qHTS, NCGC
In general terms: Quantitative high-throughput screening tests each substance at several concentrations.
`CCCCn1c(=N)c(S(=O)(=O)c2ccccc2)cc2c(=O)n3cccc(C)c3nc21`: the “activity change, negative = cytotoxicity” value was -0.99%.
`CCc1ccccc1NC(=O)Cc1ccc(NC(=O)N2CCCCc3ccccc32)cc1`: the “activity change, negative = cytotoxicity” value is -3.84%.
On the same count and under the same terms, as for `Cc1ccc(Cl)cc1NC(=O)Cc1ccc(-n2c(C)nc3cccnc32)cc1`, the figure is -1.95%; as for `Cc1ccc(-c2nc(S(=O)(=O)c3ccc(C)cc3)c(N3CCCCCC3)o2)cc1`, 8.12%; as for `CCn1c(=O)c2cc(C(=O)NCCc3ccc(Cl)cc3)sc2c2ccccc21`, 4.45%.
For `CC(C)c1ccc(NC(=O)C2CCN(c3nc(-c4ccc(C(C)C)cc4)no3)CC2)cc1`, the “activity change, negative = cytotoxicity” value is -16%.
Still for that read-out and setting: the result for `COc1ccc(CCNC(=O)c2cc(-c3ccc4c(c3)OCO4)on2)cc1OC` reads -7.31%.
For `Cc1cccc(NC(=O)N2CCN(C)c3ncccc32)c1C`, the “activity change, negative = cytotoxicity” value is -5.84%.
The same measure, in the same setting: as for `CC(C)Sc1oc(-c2cccs2)nc1S(=O)(=O)c1ccc(Cl)cc1`, the figure is 7.99%.
Consider `Cn1c(-c2ccco2)nc2cc3ccccc3cc21`, for which the Potency is 1.26 µM (active).
In the case of `O=C(Nc1nc2c(s1)CCCC2)c1ccccc1F`, the Potency was 7.94 µM (active).
In the case of `CC1CCCN(c2nc3c(S(=O)(=O)c4ccc(C(C)C)cc4)nnn3c3ccsc23)C1` (stereo not given), the “activity change, negative = cytotoxicity” value was 6.56%.
The same measure, in the same setting: as for `O=C(CSc1oc(-c2ccc(F)cc2)nc1S(=O)(=O)c1ccc(Br)cc1)NC1CCCCC1`, the figure is -3.41%; as for `COc1ccc(-c2noc(CSc3nnc(-c4ccccc4)n3-c3ccc(F)cc3)n2)c(OC)c1`, 24.7%.
Turning to `CCOc1ccc(NC(=O)CSc2c3c(nc4ccccc24)CCCC3)cc1`, the Potency was 22.4 µM (active).
Turning to `Cc1c(Cl)cccc1NC(=O)c1noc2c1CCCC2`, the “activity change, negative = cytotoxicity” value was -24.1%.
On the same count and under the same terms, as for `COc1cccc(CNC(=O)CSc2c3c(nc4cc(Cl)ccc24)CCCC3)c1`, the figure is 5.88%; as for `CC(C)c1ccc(NC(=O)CN(C)S(=O)(=O)c2ccc3c(c2)c(=O)n(C)c(=O)n3C)cc1`, -1.91%.
Turning to `Cn1c(=NC(=O)CSCC(=O)N2CCCCC2)sc2ccccc21`, the “activity change, negative = cytotoxicity” value was -9.54%.
Consider `CN1C(=O)c2ccccc2Sc2ccc(NC(=O)Cc3ccc(Cl)cc3)cc21`, for which the “activity change, negative = cytotoxicity” value is 32.9%.
Still for that read-out and setting: as for `CCOc1cc(C2c3c(-c4ccc(Br)cc4)n[nH]c3C(=O)N2c2ccc(Cl)cc2)ccc1O` (stereo not given), the figure is 14.7%; as for `COc1cccc(N2CC(NC(=O)/C=C\c3ccccc3)CC2=O)c1` (stereo not given), -6.84%.
Consider `O=C(Nc1cccc(NC(=O)c2ccco2)c1)c1cnccn1`, for which the “activity change, negative = cytotoxicity” value is -6.2%.
On the same count and under the same terms, the result for `CCc1cc2c(cc3c(=O)n(CC(=O)NCc4cccc(Cl)c4)nc(CC)n32)s1` reads 9.64%; that for `COc1ccc(-c2cc(-c3nc(-c4cc(OC)c(OC)c(OC)c4)no3)[nH]n2)c(OC)c1`, -4.57%.
Turning to `CCN(CCCCOC(=O)c1ccc(OC)c(OC)c1)C(C)Cc1ccc(OC)cc1` (stereo not given), the “activity change, negative = cytotoxicity” value is -4.52%.
With `CCc1ccc(NC(=O)c2cc(S(=O)(=O)N3CCCC(C)C3)cn2C)cc1` (stereo not given), the “activity change, negative = cytotoxicity” value is -1.68%.
Same read-out and setting: the result for `O=C(NCCc1ccc(Cl)cc1)c1ccc2nc(CCc3ccccc3)oc2c1` reads 0.682%; that for `COc1ccc(-c2onc(C)c2C)cc1S(=O)(=O)NCC1CCN(Cc2cccc(F)c2)CC1`, 8.75%.
Take `COc1ccc2c(c1)CCc1c(C(=O)Nc3cc(C)ccc3O)noc1-2`: the “activity change, negative = cytotoxicity” value was -26.6%.
Still for that read-out and setting: as for `Cc1nc2nc(SCC(=O)NC3CCC(C)CC3)nn2c(C)c1Cc1ccccc1Cl` (stereo not given), the figure is 29.1%; as for `COc1ccc2nc(Nc3nc4cc5c(cc4s3)OCCO5)sc2c1`, -17.9%; as for `COc1ccc(OC)c(-c2noc(N3CCN(c4cc(Cl)ccc4C)CC3)n2)c1`, -5.9%.
In the case of `COc1ccc(CNC(=O)c2ccc(NC(=O)N3CC4CCCN4c4ccccc43)cc2)cc1` (stereo not given), the “activity change, negative = cytotoxicity” value was -3.58%.
Turning to `Cc1ccccc1-n1c(C)cc(/C=C2\NC(=O)NC2=O)c1C`, the Potency was 15.8 µM (active).
For the compound `CCCCS(=O)(=O)c1oc(-c2cccs2)nc1S(=O)(=O)c1ccccc1`, the Potency was 17.8 µM (active).
On to `CCOc1ccc(N(Cc2ccccc2)C(=O)c2nc(S(C)(=O)=O)ncc2Cl)cc1`, for which the Potency was 12.6 µM (active).
As for `Cc1cc(C)c2c(n1)nn1c(N3CCOCC3)cc(C)nc21`, the “activity change, negative = cytotoxicity” value was 10.3%.
Turning to `COc1cc(OC)c(OC)cc1/C=C/c1nc2cc3ccccc3cc2c(=O)n1-c1ccc(F)c(Cl)c1`, the “activity change, negative = cytotoxicity” value was 4.14%.
Consider `CCOc1ccc(C(=O)Nc2ccc3nc4c(c(Nc5ccccc5OC)c3c2)CCCC4)cc1`, for which the “activity change, negative = cytotoxicity” value is -14.2%.
The same measure, in the same setting: the result for `CCc1ccccc1NC(=O)c1cccs1` reads 10.4%.
Still for that read-out and setting: as for `COc1ccccc1CNC(=O)C(=O)NCC(c1cccs1)S(=O)(=O)c1cccs1` (stereo not given), the figure is -2.8%; as for `O=C(Nc1cc(C(F)(F)F)ccc1Cl)c1nc2ccccc2nc1N1CCCCC1`, -6.02%; as for `COc1ccc(NC(=O)NC(C)c2c(-n3cccc3)sc(C)c2C)cc1OC` (stereo not given), 21.5%.
Take `c1ccc(-c2noc(-c3cccs3)n2)nc1`: the Potency is 12.6 µM (active).
As to `COc1ccccc1NC(=O)C(=O)c1cc(C)n(-c2ccccc2F)c1C`, the “activity change, negative = cytotoxicity” value was 1.04%.
`CCc1ccc2oc(-c3ccc(N)cc3)nc2c1`: the Potency was 7.94 µM (active).
With `O=C(Cn1c(=O)nc(-c2ccccc2)c2cc(Cl)ccc21)NCc1ccc(Cl)cc1`, the Potency was 10 µM (active).
`CCC1(C)CC(=O)c2c(ccc3oc(C(=O)Nc4ccc(C(C)=O)cc4)c(C)c23)O1` (stereo not given): the “activity change, negative = cytotoxicity” value was -8.14%.
The same measure, in the same setting: as for `CCC(CC)c1nnc(NS(=O)(=O)Cc2ccccc2)s1`, the figure is 4.53%.
